# About 8,800 targets were measured; listed, in parts, are those with a hit and a random draw of the rest. About 0.5% of all pairs of compound and target were hits. Values without a mark were called inactive.
# Tests used:
# Experiment in all cases: log2 fold change, soluble protein after heating vs DMSO (PISA); higher = thermal stabilisation; K562 lysate, 10 uM; active = over 0.2 and 3.5 SD of the protein, either way, in both replicates (recomputed)
# nilotinib = compound: Cc1cn(-c2cc(NC(=O)c3ccc(C)c(Nc4nccc(-c5cccnc5)n4)c3)cc(C(F)(F)F)c2)cn1 [nilotinib]
# In short: (§1)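 Soluble protein was defined as the supernatant remaining after 21,000xg for 90 min, following pooling of heated aliquots and adjustment to 0.5% NP-40 at 4°C. Before that, crude K562 extract at 1 mg/mL protein in PBS pH 7.4 with 1 mM MgCl2 was treated with 10 μM compound for 30 min and heated for 3 min across 48°C-58°C. Quantification used TMTpro 16plex LC-MS/MS with channel sums equalised, and values are log-two fold changes in thermal stability relative to solvent controls from duplicates.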
# [1] = compound: Cc1nc(Nc2n[nH]c3c2CN(C(=O)N[C@H](CN(C)C)c2ccccc2)C3(C)C)c2sccc2n1
# In short: as §1
# dasatinib = compound: Cc1nc(Nc2ncc(C(=O)Nc3c(C)cccc3Cl)s2)cc(N2CCN(CCO)CC2)n1 [dasatinib]
# In short: as §1
# [2] = compound: Cc1ncc(-c2ccnc(Nc3ccc(S(C)(=O)=O)cc3)n2)n1C(C)C
# In short: as §1
# [3] = compound: Cn1cc(-c2ccc3c(c2)CCN3C(=O)Cc2cccc(C(F)(F)F)c2)c2c(N)ncnc21
# In short: as §1
# quisinostat = compound: Cn1cc(CNCC2CCN(c3ncc(C(=O)NO)cn3)CC2)c2ccccc21 [quisinostat]
# In short: as §1
# tipifarnib = compound: Cn1cncc1[C@@](N)(c1ccc(Cl)cc1)c1ccc2c(c1)c(-c1cccc(Cl)c1)cc(=O)n2C [tipifarnib]
# In short: as §1
# [4] = compound: NC(=O)Nc1cc(-c2cccc(F)c2)sc1C(=O)N[C@H]1CCCNC1
# In short: as §1
# [5] = compound: NC(=O)c1cnc(N[C@@H]2CCCC[C@@H]2N)nc1Nc1cccc(-n2nccn2)c1
# In short: as §1
# [6] = compound: NC1(c2ccc(-c3nc4ccn5c(=O)[nH]nc5c4cc3-c3ccccc3)cc2)CCC1
# In short: as §1
# [7] = compound: NCC(=O)Nc1ccc(-n2nc(C(F)(F)F)cc2-c2ccc3c(ccc4ccccc43)c2)cc1
# In short: as §1
# vorinostat = compound: O=C(CCCCCCC(=O)Nc1ccccc1)NO [vorinostat]
# In short: as §1
# silmitasertib = compound: O=C(O)c1ccc2c(c1)nc(Nc1cccc(Cl)c1)c1ccncc12 [silmitasertib]
# In short: as §1
# [8] = compound: O=C1NC(=O)C(c2cnc3ccccn23)=C1c1cn2c3c(cc(F)cc13)CN(C(=O)N1CCCCC1)CC2
# In short: as §1
# entospletinib = compound: c1cn2cc(-c3ccc4cn[nH]c4c3)nc(Nc3ccc(N4CCOCC4)cc3)c2n1 [entospletinib]
# In short: as §1
# Chain of UniProt Q8NCF5 (Q8NCF5 whole entry, looked up): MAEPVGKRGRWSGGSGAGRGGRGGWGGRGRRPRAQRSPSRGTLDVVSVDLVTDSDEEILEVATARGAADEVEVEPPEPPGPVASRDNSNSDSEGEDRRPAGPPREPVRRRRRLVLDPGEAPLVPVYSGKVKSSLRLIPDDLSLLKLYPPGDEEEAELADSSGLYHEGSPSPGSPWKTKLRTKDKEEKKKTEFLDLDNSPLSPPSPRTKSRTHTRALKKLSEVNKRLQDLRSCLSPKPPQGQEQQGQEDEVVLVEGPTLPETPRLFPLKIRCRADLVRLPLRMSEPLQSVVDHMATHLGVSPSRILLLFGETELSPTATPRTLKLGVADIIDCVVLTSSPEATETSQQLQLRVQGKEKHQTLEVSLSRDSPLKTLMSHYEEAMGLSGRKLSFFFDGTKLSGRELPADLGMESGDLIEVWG
# Chain of UniProt Q96IV0 (Q96IV0 whole entry, looked up): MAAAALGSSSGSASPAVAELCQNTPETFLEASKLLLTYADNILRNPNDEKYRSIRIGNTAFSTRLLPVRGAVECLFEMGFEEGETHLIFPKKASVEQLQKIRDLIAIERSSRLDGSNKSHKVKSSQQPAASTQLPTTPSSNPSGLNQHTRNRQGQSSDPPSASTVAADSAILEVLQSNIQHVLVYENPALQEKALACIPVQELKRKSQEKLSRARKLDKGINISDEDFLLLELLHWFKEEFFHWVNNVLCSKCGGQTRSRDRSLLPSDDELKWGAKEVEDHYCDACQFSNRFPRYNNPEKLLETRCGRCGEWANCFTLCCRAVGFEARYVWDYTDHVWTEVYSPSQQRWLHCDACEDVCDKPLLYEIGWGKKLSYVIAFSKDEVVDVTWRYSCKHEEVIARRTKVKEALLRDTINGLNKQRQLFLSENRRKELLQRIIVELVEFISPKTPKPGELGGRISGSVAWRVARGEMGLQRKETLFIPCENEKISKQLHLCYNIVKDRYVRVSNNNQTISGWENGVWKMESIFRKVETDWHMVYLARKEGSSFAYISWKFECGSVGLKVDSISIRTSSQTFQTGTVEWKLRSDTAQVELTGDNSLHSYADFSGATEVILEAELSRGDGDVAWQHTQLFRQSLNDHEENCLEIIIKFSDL
# Chain of UniProt Q86XI2 (Q86XI2 whole entry, looked up): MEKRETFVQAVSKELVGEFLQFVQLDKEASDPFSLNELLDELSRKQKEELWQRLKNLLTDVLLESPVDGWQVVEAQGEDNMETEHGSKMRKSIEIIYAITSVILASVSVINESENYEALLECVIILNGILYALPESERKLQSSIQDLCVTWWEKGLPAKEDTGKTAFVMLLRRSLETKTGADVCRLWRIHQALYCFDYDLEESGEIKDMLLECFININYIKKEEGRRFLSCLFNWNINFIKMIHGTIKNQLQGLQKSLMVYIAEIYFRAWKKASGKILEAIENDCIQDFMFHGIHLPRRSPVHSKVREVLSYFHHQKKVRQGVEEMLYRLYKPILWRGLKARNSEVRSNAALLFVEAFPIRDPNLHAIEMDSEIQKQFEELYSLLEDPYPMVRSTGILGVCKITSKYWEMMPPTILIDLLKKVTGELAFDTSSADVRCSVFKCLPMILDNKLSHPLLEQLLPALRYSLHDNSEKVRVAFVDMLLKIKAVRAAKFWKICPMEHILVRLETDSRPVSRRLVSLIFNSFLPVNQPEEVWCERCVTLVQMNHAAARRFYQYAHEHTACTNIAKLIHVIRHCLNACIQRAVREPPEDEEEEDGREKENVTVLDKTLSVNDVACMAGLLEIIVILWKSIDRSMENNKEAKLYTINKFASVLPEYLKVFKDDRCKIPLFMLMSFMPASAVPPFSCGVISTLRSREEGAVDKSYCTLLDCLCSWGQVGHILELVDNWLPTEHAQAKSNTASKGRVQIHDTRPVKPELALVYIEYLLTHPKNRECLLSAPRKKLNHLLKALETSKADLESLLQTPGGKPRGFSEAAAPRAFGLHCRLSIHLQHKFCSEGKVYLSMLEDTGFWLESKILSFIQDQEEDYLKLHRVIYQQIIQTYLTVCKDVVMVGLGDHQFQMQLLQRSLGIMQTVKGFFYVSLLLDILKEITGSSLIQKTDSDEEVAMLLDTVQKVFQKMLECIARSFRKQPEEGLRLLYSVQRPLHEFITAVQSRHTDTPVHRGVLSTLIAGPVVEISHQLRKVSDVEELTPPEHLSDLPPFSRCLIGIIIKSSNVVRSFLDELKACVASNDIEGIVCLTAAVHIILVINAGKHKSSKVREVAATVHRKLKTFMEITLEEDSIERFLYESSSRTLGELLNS
# Chain of UniProt P22059 (P22059 whole entry, looked up): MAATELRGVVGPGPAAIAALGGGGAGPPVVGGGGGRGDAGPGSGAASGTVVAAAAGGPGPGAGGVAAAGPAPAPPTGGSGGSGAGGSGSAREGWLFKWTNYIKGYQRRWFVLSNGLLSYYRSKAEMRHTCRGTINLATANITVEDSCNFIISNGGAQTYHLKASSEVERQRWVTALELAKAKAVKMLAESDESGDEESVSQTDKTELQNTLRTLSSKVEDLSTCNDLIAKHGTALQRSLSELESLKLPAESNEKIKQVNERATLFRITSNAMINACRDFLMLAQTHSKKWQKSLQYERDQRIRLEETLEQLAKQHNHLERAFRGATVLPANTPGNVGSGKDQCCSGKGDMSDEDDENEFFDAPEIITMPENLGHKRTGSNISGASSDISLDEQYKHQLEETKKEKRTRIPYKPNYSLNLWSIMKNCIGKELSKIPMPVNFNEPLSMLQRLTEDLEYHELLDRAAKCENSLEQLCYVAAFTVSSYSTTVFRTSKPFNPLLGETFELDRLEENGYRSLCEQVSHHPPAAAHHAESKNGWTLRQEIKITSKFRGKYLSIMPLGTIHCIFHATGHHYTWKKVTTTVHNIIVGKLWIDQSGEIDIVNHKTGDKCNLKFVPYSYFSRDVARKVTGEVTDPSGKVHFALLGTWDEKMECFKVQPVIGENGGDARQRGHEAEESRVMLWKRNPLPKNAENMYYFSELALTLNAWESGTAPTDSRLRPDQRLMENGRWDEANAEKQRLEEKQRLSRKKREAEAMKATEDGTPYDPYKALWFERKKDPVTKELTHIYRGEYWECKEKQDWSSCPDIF
# Chain of UniProt P00480 (P00480 whole entry, looked up): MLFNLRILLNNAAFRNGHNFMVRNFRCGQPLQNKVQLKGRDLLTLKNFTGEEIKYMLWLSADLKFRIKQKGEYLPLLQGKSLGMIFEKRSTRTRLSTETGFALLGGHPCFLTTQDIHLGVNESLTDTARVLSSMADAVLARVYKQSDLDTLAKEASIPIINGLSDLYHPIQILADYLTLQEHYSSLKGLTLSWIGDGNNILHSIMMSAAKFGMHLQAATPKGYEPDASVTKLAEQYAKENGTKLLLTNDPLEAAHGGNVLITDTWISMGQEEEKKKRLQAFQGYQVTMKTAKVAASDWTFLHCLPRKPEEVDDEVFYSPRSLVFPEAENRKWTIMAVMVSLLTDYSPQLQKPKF
# Chain of UniProt Q96DH6 (Q96DH6 whole entry, looked up): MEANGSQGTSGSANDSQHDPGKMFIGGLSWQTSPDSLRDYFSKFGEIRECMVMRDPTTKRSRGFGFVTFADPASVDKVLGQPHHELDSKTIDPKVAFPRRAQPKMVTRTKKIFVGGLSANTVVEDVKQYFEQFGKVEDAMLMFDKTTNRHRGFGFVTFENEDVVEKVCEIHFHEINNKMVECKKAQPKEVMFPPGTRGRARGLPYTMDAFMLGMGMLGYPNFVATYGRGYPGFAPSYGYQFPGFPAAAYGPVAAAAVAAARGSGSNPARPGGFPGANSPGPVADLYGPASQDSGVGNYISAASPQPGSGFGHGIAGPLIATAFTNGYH
# Chain of UniProt Q96I59 (Q96I59 whole entry, looked up): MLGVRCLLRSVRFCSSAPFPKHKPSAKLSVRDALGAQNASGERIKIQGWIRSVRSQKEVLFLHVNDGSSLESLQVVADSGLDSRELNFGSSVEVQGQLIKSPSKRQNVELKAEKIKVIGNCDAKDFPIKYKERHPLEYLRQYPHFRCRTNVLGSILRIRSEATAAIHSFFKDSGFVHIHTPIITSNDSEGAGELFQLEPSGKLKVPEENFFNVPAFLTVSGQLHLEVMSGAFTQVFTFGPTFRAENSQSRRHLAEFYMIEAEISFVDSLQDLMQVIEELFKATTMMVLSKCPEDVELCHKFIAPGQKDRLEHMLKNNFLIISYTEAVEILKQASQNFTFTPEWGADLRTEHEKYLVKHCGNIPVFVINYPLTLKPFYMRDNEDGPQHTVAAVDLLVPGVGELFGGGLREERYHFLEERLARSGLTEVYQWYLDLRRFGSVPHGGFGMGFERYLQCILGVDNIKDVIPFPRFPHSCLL
Target,log2 fold change (nilotinib),log2 fold change [1],log2 fold change (dasatinib),log2 fold change [2],log2 fold change [3],log2 fold change (quisinostat),log2 fold change (tipifarnib),log2 fold change [4],log2 fold change [5],log2 fold change [6],log2 fold change [7],log2 fold change (vorinostat),log2 fold change (silmitasertib),log2 fold change [8],log2 fold change (entospletinib)
NARS2 (UniProt Q96I59),0.019,-0.027,-0.046,-0.014,0.026,-0.023,0.007,0.051,0.037,-0.037,0.063,-0.344 (active),0.05,-0.029,-0.079
OTC (UniProt P00480),-0.105,-0.023,-0.347,-0.159,0.106,-0.492,0.054,-0.055,0.071,-0.075,0.097,0.087,-0.029,-0.157,-0.028
NFATC2IP (UniProt Q8NCF5),0.027,-0.015,0.071,-0.055,0.005,0.019,0.061,0,-0.015,0.03,0.041,-0.069,-0.039,-0.07,0.041
OSBP (UniProt P22059),-0.073,0.005,-0.221 (active),-0.015,-0.011,0,0.042,0.012,0.031,0.04,0.041,0.108,-0.121,-0.015,-0.1
PARD3 (UniProt Q8TEW0),-0.114,-0.109,0.021,-0.031,0.024,-0.002,0.121,0.029,0.199,0.105,-0.071,-0.314,-0.118,-0.081,-0.003
MSI2 (UniProt Q96DH6),-0.089,0.011,0.01,0.009,0.049,0.023,-0.057,0.029,0.028,-0.016,0.053,-0.046,-0.021,-0.052,0.033
NCAPG2 (UniProt Q86XI2),-0.002,-0.035,-0.078,-0.024,-0.015,-0.092,0.003,0.061,0.045,-0.031,0.002,-0.598 (active),0.015,-0.016,0.009
NEBL (UniProt O76041),-0.024,0.019,0.089,0.032,-0.007,-0.045,0.008,-0.065,-0.018,-0.03,0.056,0.207,0.052,-0.026,-0.018
NGLY1 (UniProt Q96IV0),-0.004,0.02,-0.038,0.008,0.042,-0.104,-0.016,0.041,-0.005,-0.03,-0.014,-0.29 (active),0.041,0.018,0.034
NUP188 (UniProt Q5SRE5),0.025,-0.003,-0.074,-0.002,0.055,-0.024,-0.047,0.043,0.03,0.009,-0.002,-0.36 (active),0.073,-0.009,-0.003
NUP205 (UniProt Q92621),-0.014,0.004,-0.04,0.008,0.04,-0.041,-0.027,0.052,0.047,-0.012,0.003,-0.335 (active),0.037,0.001,0.005
